According to PubChem BioAssay:

Legend:
[1] = NFkB reporter suppression in cystic fibrosis bronchial cells – cell-based, uHTS hits, panel, cytotoxicity readout, dose response (AID 624344); settings: CF bronchial epithelial cells, PAF-induced NFkB reporter inhibition, with PAF, run 1; at 79 µM (top of the series) unless noted
[2] = as above; settings: CF bronchial epithelial cells, PAF-induced NFkB reporter inhibition, with PAF, run 2; at 79 µM (top of the series) unless noted

SMILES	inhibition [1]	inhibition [2]
COc1ccc(NC(=O)Cn2ncn3nc(-c4ccc(OC)cc4)cc3c2=O)cc1	102%	107%
CCOC(=O)COc1ccc2ccccc2c1/C=C/[N+](=O)[O-]	100%	97.5%
ON=C1c2ccccc2-c2cc(Br)ccc21	117%	106%
O=C(NCCc1ccc(F)cc1)c1coc(=O)c(Br)c1	82%	83.4%
CC1Sc2ccc(Cl)cc2-c2nc(N)ncc21 (configuration not stated)	102%	108%
CC(C)OC(=O)c1cccc(C(=O)Nc2cccc(NC(=O)c3cccc(C(=O)OC(C)C)n3)n2)n1	103% [at 9.88 µM]	109% [at 19.8 µM]
CCCCCCCCCc1nc2sc3c(c2c(=O)n1NC(=O)c1ccc([N+](=O)[O-])cc1)CC(C)(C)OC3	80.5%	115%
NC1(C(=O)O)CSSC1	112%	103%
Cc1ccc(CNc2ncnc3ccc(-c4ccc(CO)o4)cc23)o1	101%	99.1%
Cc1cccc(N2CCN(C(=O)c3[nH]c(C(F)(F)F)nc3-c3ccccc3)CC2)c1C	91.2%	103%
CCOC(=O)C1=C(CC)Nc2ccccc2N=C1NC(=O)c1oc2ccccc2c1C	111%	91.5%
COC(=O)N1C(=O)[C@@](c2ccc(OC)cc2)(C(C)C)N1C(=O)OC	101%	102%
COc1ccc(OC)c(C2CC(=O)c3c([nH]c(C(=O)OC(C)C)c3C)C2)c1 (configuration not stated)	51.7%	64.2%
Nc1cc2c(cc1Br)-c1ccccc1C2=NO	93.5%	106%
COc1ccc(S(=O)(=O)N2c3ccc(F)cc3CCC2C)cc1 (configuration not stated)	98.8%	71.7%
CC(=O)Oc1ccc(N(C(C)=O)S(=O)(=O)c2cccs2)c2ccccc12	92.7%	62.6%
CC[C@H](CO)Nc1nc(Nc2cccc(Cl)c2)c2ncn(C(C)C)c2n1	106%	108%
c1cncc(CNc2ncnc3ccc(-c4ccoc4)cc23)c1	113%	98.2%
c1ccc(-c2nc3nonc3nc2-c2ccccc2)cc1	102%	109%
C[C@H]1Cn2cnc(C(=O)Nc3cccc(Cl)c3)c2C(=O)N1	105%	104%
CCC1=Nc2cc(C(=O)NCc3ccco3)ccc2Sc2ccc(C)cc21	99.5%	92.2%

SMILES	inhibition [1]	inhibition [2]
O=C(NCCN1CCN(c2ccccc2)CC1)c1cccc(Br)c1	113%	73.9%
O=C1C(=Cc2ccccc2[N+](=O)[O-])Cc2ccccc21	68.5%	106%
COc1ccc(-c2csc(/C(C#N)=C\c3ccc(O)c([N+](=O)[O-])c3)n2)cc1OC	97.7%	102%
C=CCSc1nc2ccccc2n1C(=O)/C=C/c1ccc(OC)c(OC)c1	115%	102%
CC1Cc2ccccc2N1c1ncnc2nc[nH]c12 (configuration not stated)	114%	106%
CC(C)C[C@@H]1NC(=O)[C@H](Cc2ccccc2)N(C)C(=O)[C@H](C)NC(=O)c2ccccc2NC(=O)[C@H](Cc2ccc(O)cc2)N(C)C1=O	102%	103%
Cc1cccc(NC(=O)c2cc(-c3ccc(C)s3)nc3ccccc23)n1	98.5%	95.4%
Cc1cnc(NC(=O)CCCc2nc3ccccc3s2)s1	101%	114%
O=c1[nH]c(C2CCN(S(=O)(=O)c3ccc4c(c3)OCCO4)CC2)nc2c1nnn2Cc1c(F)cccc1Cl	93%	101%
O=C(c1ccccc1)C1OC1C(=O)c1ccccc1 (configuration not stated)	101%	109%
COc1ccc(-n2nc(C(=O)NCC(=O)Nc3cc(OC)c(OC)c(OC)c3)c3ccccc3c2=O)cc1OC	102%	101%
CCCCCCc1cc2cc(S(=O)(=O)c3ccc(F)cc3)c(=O)oc2cc1O	103%	87.3%
Cc1ccc(-n2nnnc2Sc2ccc(S(=O)(=O)NCCN(C)C)cc2[N+](=O)[O-])cc1	104%	114%
NC(=O)c1cc2ccc(O)cc2oc1=Nc1ccccc1	92.3%	95.2%
CCc1ccc(Nc2n[n+](-c3ccccc3)c(-c3c(Cl)cccc3Cl)s2)cc1	116%	101%
Cc1cc(C)cc(NS(=O)(=O)c2ccc(-c3cnc(C4CC4)o3)cc2)c1	110%	106%
Cc1nn(-c2ccccc2)c(N2CCCC2)c1/C=N/NC(=O)c1cc(-c2ccccc2)nc2ccccc12	104%	80%
O=C(Nc1ccc([N+](=O)[O-])cc1)Nc1ccc(Cl)cc1F	109%	101%
Cc1ccc(NC(=O)Nc2cccc([N+](=O)[O-])c2)cc1F	102%	113%
CCC(=NCCc1c(C)[nH]c2ccc(C)cc12)C1=C(O)CC(c2ccccc2)CC1=O (configuration not stated)	82.1%	92%
